In PubChem BioAssay (NCATS):
Records with an inconclusive call do not appear. A number with no mark means an inactive call. Calls follow the shape of the dose curve; as a rule, active = well fitted curve in the direction sought with a large enough effect; inconclusive = small, poorly fitted or top-dose-only effect, or another doubt; inactive = no such curve, though single readings can be large or run the other way.

experiment: KB-3-1 P-gp reporter qHTS against the NCATS DSHEA and TCM libraries (AID 1919975); conditions: KB-3-1 parental cells, CellTiter-Glo luminescence viability, 72 h; series mostly up to 26.1 µM; activity change, negative = inhibition: at the top concentration; also: 0% is about no effect
Excerpt: Assay Development and Screening Technology Laboratory (ADST)
National Center for Advancing Translational Sciences (NCATS), Rockville, MD
National Institute of Health (NIH), Bethesda, Maryland
Dietary Supplements and Natural Products have minor oversight of their safety and efficacy. We assembled a collection of Dietary Supplements and Natural Products (DSNP) as well as Traditional Chinese Medicinal (TCM) Plant extracts, which were screened against an in vitro panel of assays, including a liver cytochrome p450 enzyme panel, CAR/PXR signaling pathways, and P-gp transporter assays, to assess their activity. This pipeline facilitated the interrogation of Natural Product-Drug Interaction (NaPDI) through prominent metabolizing pathways. In addition, we compared the activity profiles of the DSNP/TCM substances with those of an approved drug collection. Many of the approved drugs have well-annotated mechanisms of action (MOA) while the MOAs for most of the DSNP and TCM samples remain unknown. Based on the premise that compounds with similar activity profiles tend to share similar targets or MOA, we clustered the library activity profiles to identify overlap with the NCATS Pharmaceutical Collection to predict the MOAs of the DSNP/TCM substances. Overall, we highlight four significant bioactivity profiles (measured by p-values) as examples of this prediction. To assess broad cytotoxicity, we employed screening against a HepG2 cell line. In addition, transporter-mediated drug interactions are utilized in the characterization of DDIs using a P-glycoprotein (P-gp) assays. To profile potential P-gp activity, a differential cell viability was measured against two cell lines: a parental KB-3-1 human cervical adenocarcinoma cell line and the drug-resistant subline KB-8-5-11 that overexpresses P-gp.
To this end, we profiled both collections for potential CAR and/or PXR activity, employing a previously published 1536-well qHTS assay.
[1] Lee TD, et al. A High-Throughput Screen of a Library of Therapeutics Identifies Cytotoxic Substrates of P-glycoprotein. Mol Pharmacol. Nov 2019;96(5):629-640. doi:10.1124/mol.119.115964
PROTOCOL TABLE (as described by Inglese J, Shamu CE and Guy RK. 2007)
SEQUENCE No. (e.g., 1, 2, 3, etc.); PARAMETER (e.g., Cells, Incubation, Reagent, etc.); VALUE; DESCRIPTION.
1; Cells; 5 uL; KB-3-1 cells, white solid-bottom tissue treated Greiner plate.
2; Incubation; 4 hrs; 37C, 95% humidity, 5% CO2.
3; Compounds and control; 23 nL; Kalypsis pin tool (Wako USA) equipped with a 1536-well pin head to transfer to the assay plates.
4; Incubation; 72 hrs; 37C, 95% humidity, 5% CO2.
5; Reagent; 2.5 uL; CellTiter-Glo.
6; Centrifuge; 1000 RPM; 15 seconds.
7; Incubation; 30 min; room temperature.
8; Read; Luminescence; ViewLux plate reader.
NOTES (numbers refer to Sequence numbers above)
1. Cell line KB-3-1 and its colchicine-selected, P-gp-overexpressing subline KB-8-5-11 were maintained in DMEM (Thermofisher catalog #11965) with 10% FBS and 1% penicillin/streptomycin at 37C in 5% CO2. For the screen, assay medium was identical to culture medium. Briefly, 5 uL of cells at 1 x 10^5 cells/mL (500 cells/well) were dispensed into a 1536-well white solid-bottom tissue treated plate (Greiner Bio-One) using a Multidrop Combi dispenser.
2. Plates were incubated at 37C, 95% humidity, 5% CO2 for ~4 hours to allow for cell attachment.
3. Compounds and intraplate control (Bortezomib; final concentration range 228 pM - 7.5 uM) were transferred (16 nL) via pintool (Wako Automation), for a final concentration of 15.6 nM - 30.0 uM (most substances).
4. Plates were incubated for ~72 hours at 37C, 95% humidity, 5% CO2.
5. Plates were then dispensed with 2.5 uL of CellTiter-Glo.
6. The assay plates were centrifuged for 15 seconds at 1,000 RPM's.
7. The plates were incubated for 30-minute at room temperature.
8. Luminescence intensity was detected using a PerkinElmer ViewLux microplate reader.
[…]

Row | SMILES | activity change, negative = inhibition
1 | CC(C)=CCC[C@](C)(O[C@@H]1O[C@H](CO)[C@@H](O)[C@H](O)[C@H]1O)[C@H]1CC[C@]2(C)[C@@H]1[C@H](O)C[C@@H]1[C@@]3(C)CC[C@H](O)C(C)(C)[C@@H]3[C@@H](O[C@@H]3O[C@H](CO)[C@@H](O)[C@H](O)[C@H]3O)C[C@]12C | 3.95%
2 | Cc1ncc(COP(=O)(O)O)c(C)c1O | 9.14%
3 | COc1cc(/C=C/c2ccccc2)oc(=O)c1 | -4.12%
4 | CC(C)=CCC[C@](C)(O[C@@H]1O[C@H](CO)[C@@H](O)[C@H](O)[C@H]1O)[C@H]1CC[C@]2(C)[C@@H]1[C@H](O)C[C@@H]1[C@@]3(C)CC[C@H](O[C@@H]4O[C@H](CO)[C@@H](O)[C@H](O)[C@H]4O[C@@H]4O[C@H](CO)[C@@H](O)[C@H](O)[C@H]4O)C(C)(C)[C@@H]3CC[C@]12C | 2.46%
5 | CC1=CCC(=C(C)C)CC1 | -11.5% [at 44.5 µM]
6 | CCCCCCCC/C=C\CCCCCCCCCCCC(=O)O | -1.03%
7 | CC(C)=CCC[C@](C)(OC1OC(COC2OCC(O)C(O)C2O)C(O)C(O)C1O)[C@H]1CC[C@]2(C)[C@@H]1[C@H](O)C[C@@H]1[C@@]3(C)CC[C@H](OC4OC(CO)C(O)C(O)C4OC4OC(CO)C(O)C(O)C4O)C(C)(C)[C@@H]3CC[C@]12C (stereo not given in full) | -9.92%
8 | CCCCCCCC/C=C/CCCCCCCCCC(=O)O | 3.06%
9 | OCCc1ccc(O)cc1 | -14.7% [at 44.5 µM]
10 | CC1=CC[C@H](C(C)C)C=C1 | -12.7% [at 44.5 µM]
11 | CC12CC3(O)OC(O1)C1(COC(=O)c4ccc(O)cc4)C3CC21OC1OC(CO)C(O)C(O)C1O (stereo not given) | -5.53%
12 | C=CC(C)(CCC=C(C)C)OC(C)=O (stereo not given) | -15.6% [at 44.5 µM]
13 | C[C@@H]1OC(O[C@H]2[C@H](O)[C@@H](O)[C@H](OC[C@H]3O[C@@H](OC(=O)[C@]45CCC(C)(C)C[C@@H]4C4=CCC6[C@@]7(C)CC[C@H](OC8OC[C@H](O)[C@H](O)[C@H]8OC8O[C@@H](C)[C@H](O)[C@@H](O)[C@H]8O)[C@@](C)(CO)C7CC[C@@]6(C)[C@]4(C)CC5)[C@H](O)[C@@H](O)[C@@H]3O)O[C@@H]2CO)[C@H](O)[C@H](O)[C@H]1O (stereo not given in full) | -14%
14 | CC(=O)OC1CC2CCC1(C)C2(C)C (stereo not given) | -6.21%
15 | O=C(OC[C@H]1O[C@@H](OC(=O)c2cc(O)c(O)c(O)c2)[C@H](OC(=O)c2cc(O)c(O)c(O)c2)[C@@H](OC(=O)c2cc(O)c(O)c(O)c2)[C@@H]1O)c1cc(O)c(O)c(O)c1 | -17.3% [at 14.4 µM]
16 | CC1(C)CC[C@]2(C(=O)O)CC[C@]3(C)C(=CCC4[C@@]5(C)CC[C@H](O)[C@@](C)(CO)C5CC[C@]43C)[C@H]2C1 (stereo not given in full) | -5.22%
17 | O=Cc1ccccc1O | -6.28% [at 44.5 µM]
18 | O=C(/C=C/c1ccc(O)c(O)c1)OC1[C@H](O)CC(O)(C(=O)O)C[C@@H]1O (stereo not given in full) | -2.82%
19 | O=C(/C=C/c1ccc(O)c2c1[C@H](C(=O)O)[C@@H](c1ccc(O)c(O)c1)O2)O[C@H](Cc1ccc(O)c(O)c1)C(=O)O | 2.2%
20 | CC(C)c1ccc(C=O)cc1 | -20.8% [at 44.5 µM]

Row | SMILES | activity change, negative = inhibition
21 | CCCCCCCC/C=C\CCCCCCCCCCCCCC(=O)O | -1.13%
22 | O=C(/C=C/c1ccc(O)c(O)c1)O[C@@H]1CC(O)(C(=O)O)C[C@@H](OC(=O)/C=C/c2ccc(O)c(O)c2)C1O (stereo not given in full) | -10.1%
23 | CC1=C2[C@H](/C=C(\C)C(=O)O)CC[C@@H](C)[C@H]2CC1 | 1.39%
24 | C=C1C[C@@]23CC[C@H]4[C@@](C)(CCC[C@@]4(C)C(=O)O[C@@H]4O[C@H](CO)[C@@H](O)[C@H](O)[C@H]4O)[C@@H]2CC[C@]1(O[C@@H]1O[C@H](CO)[C@@H](O)[C@H](O[C@@H]2O[C@H](CO)[C@@H](O)[C@H](O)[C@H]2O)[C@H]1O[C@@H]1O[C@@H](C)[C@H](O)[C@@H](O)[C@H]1O)C3 | 2.72%
25 | CC1=C2[C@H]([C@@H](C)CC[C@@H]2/C=C(\C)C(=O)O)[C@@H](O)C1 | -0.761%
26 | CC(C)=CCC[C@](C)(O[C@@H]1O[C@H](CO)[C@@H](O)[C@H](O)[C@H]1O)[C@H]1CC[C@]2(C)[C@@H]1[C@H](O)C[C@@H]1[C@@]3(C)CC[C@H](O)C(C)(C)[C@@H]3[C@@H](O[C@@H]3O[C@H](CO)[C@@H](O)[C@H](O)[C@H]3O[C@@H]3O[C@@H](C)[C@H](O)[C@@H](O)[C@H]3O)C[C@]12C | 2.71%
27 | CCCCCCCCCCCCCC(=O)O | 7.61%
28 | CC(=O)O[C@H]1[C@H](O[C@H]2CC[C@]34C[C@]35CC[C@]3(C)[C@@H]([C@@]6(C)CC[C@@H](C(C)(C)O)O6)[C@@H](O)C[C@@]3(C)[C@@H]5C[C@H](O[C@@H]3O[C@H](CO)[C@@H](O)[C@H](O)[C@H]3O)[C@H]4C2(C)C)OC[C@@H](O)[C@@H]1O | 10.5%
29 | C=C1C[C@@]23CC[C@H]4[C@@](C)(CCC[C@@]4(C)C(=O)O[C@@H]4O[C@H](CO)[C@@H](O)[C@H](O)[C@H]4O[C@@H]4O[C@H](CO)[C@@H](O)[C@H](O)[C@H]4O)[C@@H]2CC[C@]1(O[C@@H]1O[C@H](CO)[C@@H](O)[C@H](O)[C@H]1O[C@@H]1O[C@H](CO)[C@@H](O)[C@H](O)[C@H]1O)C3 | -6.11%
30 | CC(=O)OC/C=C/c1ccccc1 | -16.4% [at 44.5 µM]
31 | CCCCCCCCCCCC(=O)O | 1.81%
32 | COc1ccccc1/C=C/C=O | -23.2% [at 44.5 µM]
33 | C[C@@H]1O[C@@H](OC[C@H]2OC(Oc3c(-c4ccc(O)c(O)c4)oc4cc(O)cc(O)c4c3=O)[C@H](O)[C@@H](O)[C@@H]2O)[C@H](O)[C@H](O)[C@H]1O (stereo not given in full) | 3.81%
34 | CCCCCC/C=C/CCCCCCCCCC(=O)O | 1.98%
35 | Cc1ccc(O)c(O)c1 | -7.75% [at 44.5 µM]
36 | C=C1CC[C@H](O)C/C1=C\C=C1/CCC[C@]2(C)[C@@H]([C@H](C)CC[C@H](C)C(C)C)CC[C@@H]12 | 2.01%
37 | CC1(C)C2CCC1(C)C(O)C2 (stereo not given) | -12.6%
38 | COc1ccc(-c2coc3cc(O[C@@H]4O[C@H](CO)[C@@H](O)[C@H](O)[C@H]4O)ccc3c2=O)cc1 | -20.5%
39 | C=C/C(C)=C/C/C=C(\C)CCC=C(C)C | -7.66% [at 44.5 µM]
40 | CCCCCCCCCCCCCC(=O)OCC(O)CO (stereo not given) | -3.08% [at 44.5 µM]
